Assay results as given in PMC5349851, “Combinatorial bZIP dimers display complex DNA-binding specificity landscapes”.

Columns and labels:
Experiment in all cases: SELEX-seq (CSI, HT-SELEX, round 3); SELEX-seq: 1x PBS (10 mM phosphate, 137 mM NaCl, 2.7 mM KCl) pH 7.6, 2.5 mM DTT, 50 ng/ul poly dI-dC, 0.1% BSA, 50 nM biotinylated bZIP (1:3 with partner for heterodimers), 100 nM library, room temperature, 1 h, 3 rounds; high values mean tight binding
Conditions in all cases: protein: recombinant;recombinant; copies: 1;1; dsDNA, one strand shown
ATF3;CEBPG = biological target: T1, ATF3;CEBPG (Homo sapiens;Homo sapiens, UniProt P18847;P53567 77-150;52-130, |)
T1 sequence 1: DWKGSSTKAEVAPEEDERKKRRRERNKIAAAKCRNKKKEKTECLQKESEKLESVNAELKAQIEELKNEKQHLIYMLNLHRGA
T1 sequence 2: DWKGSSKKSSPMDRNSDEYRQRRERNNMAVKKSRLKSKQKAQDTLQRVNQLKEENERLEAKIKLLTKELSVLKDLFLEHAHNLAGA

ATF3;CEBPA = ATF3;CEBPA (Homo sapiens;Homo sapiens, UniProt P18847;P49715 77-150;273-345, |)
JUN;CEBPA = JUN;CEBPA (Homo sapiens;Homo sapiens, UniProt P05412;P49715 243-316;273-345, |)
Sequence of JUN;CEBPA (P05412 other isoform, or with tags, fused parts or gaps |, chain 1 of 2): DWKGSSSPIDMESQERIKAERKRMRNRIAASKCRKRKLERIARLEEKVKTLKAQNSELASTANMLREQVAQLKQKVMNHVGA
Sequence of JUN;CEBPA (P49715 other isoform, or with tags, fused parts or gaps |, chain 2 of 2): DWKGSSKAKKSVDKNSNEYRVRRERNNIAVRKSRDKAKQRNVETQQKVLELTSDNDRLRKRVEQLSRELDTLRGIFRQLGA

BATF3;CEBPG = biological target: T2, BATF3;CEBPG (Homo sapiens;Homo sapiens, UniProt Q9NR55;P53567 26-99;52-130, |)
T2 sequence 1: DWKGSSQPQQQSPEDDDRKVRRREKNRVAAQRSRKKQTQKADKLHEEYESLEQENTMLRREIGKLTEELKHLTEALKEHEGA
T2 sequence 2: T1 sequence 2

BATF3;CEBPA = BATF3;CEBPA (Homo sapiens;Homo sapiens, UniProt Q9NR55;P49715 26-99;273-345, |)
Sequence of BATF3;CEBPA (P49715 other isoform, or with tags, fused parts or gaps |): as the sequence (P49715 other isoform, or with tags, fused parts or gaps |, chain 2 of 2) above

ATF3;ATF3 = biological target: T3, ATF3;ATF3 (Homo sapiens;Homo sapiens, UniProt P18847;P18847 77-150;77-150, |)
T3 sequence 1: T1 sequence 1
T3 sequence 2: T1 sequence 1

JUNB;CEBPA = JUNB;CEBPA (Homo sapiens;Homo sapiens, UniProt P17275;P49715 259-332;273-345, |)
Sequence of JUNB;CEBPA (P17275 other isoform, or with tags, fused parts or gaps |, chain 1 of 2): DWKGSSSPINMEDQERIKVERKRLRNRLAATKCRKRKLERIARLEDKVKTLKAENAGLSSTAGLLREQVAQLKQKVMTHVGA
Sequence of JUNB;CEBPA (P49715 other isoform, or with tags, fused parts or gaps |, chain 2 of 2): as the sequence (P49715 other isoform, or with tags, fused parts or gaps |, chain 2 of 2) above

BATF;CEBPG = biological target: T4, BATF;CEBPG (Homo sapiens;Homo sapiens, UniProt Q16520;P53567 17-90;52-130, |)
T4 sequence 1: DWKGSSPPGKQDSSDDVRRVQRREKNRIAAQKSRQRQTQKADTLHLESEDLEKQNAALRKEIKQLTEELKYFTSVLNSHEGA
T4 sequence 2: T1 sequence 2

JUN;CEBPG = JUN;CEBPG (Homo sapiens;Homo sapiens, UniProt P05412;P53567 243-316;52-130, |)
FOSL1;CEBPG = biological target: T5, FOSL1;CEBPG (Homo sapiens;Homo sapiens, UniProt P15407;P53567 96-169;52-130, |)
T5 sequence 1: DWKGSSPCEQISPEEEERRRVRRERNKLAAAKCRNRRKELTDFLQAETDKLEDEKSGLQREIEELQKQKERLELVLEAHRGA
T5 sequence 2: T1 sequence 2

| Sequence | binding signal (ATF3;CEBPG) | binding signal (ATF3;CEBPA) | binding signal (JUN;CEBPA) | binding signal (BATF3;CEBPG) | binding signal (BATF3;CEBPA) | binding signal (ATF3;ATF3) | binding signal (JUNB;CEBPA) | binding signal (BATF;CEBPG) | binding signal (JUN;CEBPG) | binding signal (FOSL1;CEBPG) |
| --- | --- | --- | --- | --- | --- | --- | --- | --- | --- | --- |
| CCTGACGTCA | 0.0196 relative CSI intensity (max = 1) | 0.18 relative CSI intensity (max = 1) | 0.00973 relative CSI intensity (max = 1) | 0.00277 relative CSI intensity (max = 1) | 0.00253 relative CSI intensity (max = 1) | 0.0945 relative CSI intensity (max = 1) | 0.00467 relative CSI intensity (max = 1) | 0.0162 relative CSI intensity (max = 1) | – | – |
| ATGACGCAAT | 1 relative CSI intensity (max = 1) | 0.754 relative CSI intensity (max = 1) | 0.7 relative CSI intensity (max = 1) | 0.954 relative CSI intensity (max = 1) | 0.595 relative CSI intensity (max = 1) | 0.0322 relative CSI intensity (max = 1) | 1 relative CSI intensity (max = 1) | 0.678 relative CSI intensity (max = 1) | 1 relative CSI intensity (max = 1) | 1 relative CSI intensity (max = 1) |
| ATGACGTAAT | 0.53 relative CSI intensity (max = 1) | 0.606 relative CSI intensity (max = 1) | 0.286 relative CSI intensity (max = 1) | 0.306 relative CSI intensity (max = 1) | 0.226 relative CSI intensity (max = 1) | 0.196 relative CSI intensity (max = 1) | 0.144 relative CSI intensity (max = 1) | 0.22 relative CSI intensity (max = 1) | 0.246 relative CSI intensity (max = 1) | 0.318 relative CSI intensity (max = 1) |
| ATGATGCAAT | 0.538 relative CSI intensity (max = 1) | 0.655 relative CSI intensity (max = 1) | 0.679 relative CSI intensity (max = 1) | 0.78 relative CSI intensity (max = 1) | 0.725 relative CSI intensity (max = 1) | 0.00513 relative CSI intensity (max = 1) | 0.927 relative CSI intensity (max = 1) | 0.553 relative CSI intensity (max = 1) | 0.445 relative CSI intensity (max = 1) | 0.498 relative CSI intensity (max = 1) |
| ATGACGGAAT | 0.0128 relative CSI intensity (max = 1) | 0.105 relative CSI intensity (max = 1) | 0.00425 relative CSI intensity (max = 1) | 0.00179 relative CSI intensity (max = 1) | – | 0.00639 relative CSI intensity (max = 1) | 0.00413 relative CSI intensity (max = 1) | 0.00661 relative CSI intensity (max = 1) | 0.0184 relative CSI intensity (max = 1) | – |
| ATGACGTCAT | 0.268 relative CSI intensity (max = 1) | 1 relative CSI intensity (max = 1) | 1 relative CSI intensity (max = 1) | 0.108 relative CSI intensity (max = 1) | 0.0986 relative CSI intensity (max = 1) | 1 relative CSI intensity (max = 1) | 0.0515 relative CSI intensity (max = 1) | 0.12 relative CSI intensity (max = 1) | 0.705 relative CSI intensity (max = 1) | 0.43 relative CSI intensity (max = 1) |
